# From ChEMBL document CHEMBL1961873, “Compounds: GSK PKIS; Assays: Nanosyn kinase panel” (2012)
# What was measured:
# [1] = molecular target: Leukocyte tyrosine kinase receptor (Homo sapiens) (UniProt P29376); conditions: at 1 µM;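 note: each value is the mean inhibition of LTK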
# [2] = molecular target: Tyrosine-protein kinase Lyn (Homo sapiens) (UniProt P07948); conditions: at 0.1 µM
# [3] = molecular target: Tyrosine-protein kinase Lyn (Homo sapiens) (UniProt P07948); conditions: at 1 µM
# [4] = molecular target: Tyrosine-protein kinase Lyn (Homo sapiens) (UniProt P07948); conditions: at 0.1 µM; remark: listed apart in the source
# [5] = molecular target: Tyrosine-protein kinase Lyn (Homo sapiens) (UniProt P07948); conditions: at 1 µM; remark: listed apart in the source
# [6] = molecular target: T1, Tyrosine-protein kinase Mer (Homo sapiens) (UniProt Q12866); conditions: at 0.1 µM
# T1 sequence (whole entry): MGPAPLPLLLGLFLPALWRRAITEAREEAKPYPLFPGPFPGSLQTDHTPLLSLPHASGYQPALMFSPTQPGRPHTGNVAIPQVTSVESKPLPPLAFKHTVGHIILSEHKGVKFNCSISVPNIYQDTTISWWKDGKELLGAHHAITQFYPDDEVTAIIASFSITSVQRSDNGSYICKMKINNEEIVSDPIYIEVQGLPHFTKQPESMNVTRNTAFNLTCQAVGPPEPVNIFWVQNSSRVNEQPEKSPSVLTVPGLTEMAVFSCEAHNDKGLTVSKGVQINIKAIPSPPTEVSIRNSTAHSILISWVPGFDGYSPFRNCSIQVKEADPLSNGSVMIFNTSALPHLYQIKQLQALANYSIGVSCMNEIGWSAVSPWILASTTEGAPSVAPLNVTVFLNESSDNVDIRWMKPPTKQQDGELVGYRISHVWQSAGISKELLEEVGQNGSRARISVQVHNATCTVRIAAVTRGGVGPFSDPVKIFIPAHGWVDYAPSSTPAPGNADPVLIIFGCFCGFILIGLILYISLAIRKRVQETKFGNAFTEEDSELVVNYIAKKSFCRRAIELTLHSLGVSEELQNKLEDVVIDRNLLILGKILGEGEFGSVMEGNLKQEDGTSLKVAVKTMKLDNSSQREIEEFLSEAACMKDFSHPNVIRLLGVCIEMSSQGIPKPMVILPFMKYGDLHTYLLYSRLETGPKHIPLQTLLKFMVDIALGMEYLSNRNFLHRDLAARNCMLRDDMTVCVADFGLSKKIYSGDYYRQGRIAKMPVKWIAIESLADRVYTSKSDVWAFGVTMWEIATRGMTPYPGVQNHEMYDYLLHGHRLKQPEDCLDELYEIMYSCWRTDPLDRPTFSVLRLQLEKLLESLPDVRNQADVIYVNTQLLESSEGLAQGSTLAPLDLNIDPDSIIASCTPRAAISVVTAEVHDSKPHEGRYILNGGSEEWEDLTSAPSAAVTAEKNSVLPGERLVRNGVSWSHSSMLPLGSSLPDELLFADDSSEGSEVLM
# [7] = molecular target: T1, Tyrosine-protein kinase Mer (Homo sapiens); conditions: at 1 µM
# [8] = molecular target: Hepatocyte growth factor receptor (Homo sapiens) (UniProt P08581); conditions: at 0.1 µM
# [9] = molecular target: Hepatocyte growth factor receptor (Homo sapiens) (UniProt P08581); conditions: at 1 µM
# [10] = molecular target: T2, Muscle, skeletal receptor tyrosine-protein kinase (Homo sapiens) (UniProt O15146); conditions: at 0.1 µM
# T2 sequence (whole entry): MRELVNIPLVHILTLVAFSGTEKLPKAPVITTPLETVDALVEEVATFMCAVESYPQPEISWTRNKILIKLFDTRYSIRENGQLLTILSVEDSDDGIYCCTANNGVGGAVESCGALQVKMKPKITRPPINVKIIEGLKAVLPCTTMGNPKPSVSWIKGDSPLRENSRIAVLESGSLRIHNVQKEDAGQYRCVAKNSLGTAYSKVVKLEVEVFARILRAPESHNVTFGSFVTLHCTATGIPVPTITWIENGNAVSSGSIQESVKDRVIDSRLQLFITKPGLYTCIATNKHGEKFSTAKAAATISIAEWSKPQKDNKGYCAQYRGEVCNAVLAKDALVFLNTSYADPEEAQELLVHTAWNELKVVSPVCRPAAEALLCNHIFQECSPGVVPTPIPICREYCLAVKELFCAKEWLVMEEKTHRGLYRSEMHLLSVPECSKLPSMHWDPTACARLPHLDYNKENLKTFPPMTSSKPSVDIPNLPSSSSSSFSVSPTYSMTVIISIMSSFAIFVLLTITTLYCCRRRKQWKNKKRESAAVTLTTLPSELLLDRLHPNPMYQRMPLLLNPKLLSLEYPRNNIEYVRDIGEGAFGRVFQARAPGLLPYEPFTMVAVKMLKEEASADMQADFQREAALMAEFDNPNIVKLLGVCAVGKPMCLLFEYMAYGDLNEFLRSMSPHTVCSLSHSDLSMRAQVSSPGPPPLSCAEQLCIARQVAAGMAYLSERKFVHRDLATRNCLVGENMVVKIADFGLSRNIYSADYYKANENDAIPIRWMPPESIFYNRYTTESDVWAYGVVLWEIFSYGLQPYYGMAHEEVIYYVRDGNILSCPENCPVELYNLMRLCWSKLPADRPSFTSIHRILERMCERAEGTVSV
# [11] = molecular target: T2, Muscle, skeletal receptor tyrosine-protein kinase (Homo sapiens); conditions: at 1 µM
# [12] = molecular target: Platelet-derived growth factor receptor alpha (Homo sapiens) (UniProt P16234); conditions: at 0.1 µM
# [13] = molecular target: Platelet-derived growth factor receptor alpha (Homo sapiens) (UniProt P16234); conditions: at 1 µM
# [14] = system: Platelet-derived growth factor receptor alpha (Homo sapiens), P16234 [D842V]; conditions: at 0.1 µM
# [15] = system: Platelet-derived growth factor receptor alpha (Homo sapiens), P16234 [D842V]; conditions: at 1 µM
# [16] = system: Platelet-derived growth factor receptor alpha (Homo sapiens), P16234 [T674I]; conditions: at 0.1 µM
# [17] = system: Platelet-derived growth factor receptor alpha (Homo sapiens), P16234 [T674I]; conditions: at 1 µM
# [18] = system: Platelet-derived growth factor receptor alpha (Homo sapiens), P16234 [V561D]; conditions: at 0.1 µM
# [19] = system: Platelet-derived growth factor receptor alpha (Homo sapiens), P16234 [V561D]; conditions: at 1 µM
# [20] = molecular target: Platelet-derived growth factor receptor beta (Homo sapiens) (UniProt P09619); conditions: at 0.1 µM;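 note: reported value is the mean percent inhibition of the kinase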
# Platelet-derived growth factor receptor alpha (Homo sapiens), P16234 [V561D], sequence (P16234 whole entry V561D): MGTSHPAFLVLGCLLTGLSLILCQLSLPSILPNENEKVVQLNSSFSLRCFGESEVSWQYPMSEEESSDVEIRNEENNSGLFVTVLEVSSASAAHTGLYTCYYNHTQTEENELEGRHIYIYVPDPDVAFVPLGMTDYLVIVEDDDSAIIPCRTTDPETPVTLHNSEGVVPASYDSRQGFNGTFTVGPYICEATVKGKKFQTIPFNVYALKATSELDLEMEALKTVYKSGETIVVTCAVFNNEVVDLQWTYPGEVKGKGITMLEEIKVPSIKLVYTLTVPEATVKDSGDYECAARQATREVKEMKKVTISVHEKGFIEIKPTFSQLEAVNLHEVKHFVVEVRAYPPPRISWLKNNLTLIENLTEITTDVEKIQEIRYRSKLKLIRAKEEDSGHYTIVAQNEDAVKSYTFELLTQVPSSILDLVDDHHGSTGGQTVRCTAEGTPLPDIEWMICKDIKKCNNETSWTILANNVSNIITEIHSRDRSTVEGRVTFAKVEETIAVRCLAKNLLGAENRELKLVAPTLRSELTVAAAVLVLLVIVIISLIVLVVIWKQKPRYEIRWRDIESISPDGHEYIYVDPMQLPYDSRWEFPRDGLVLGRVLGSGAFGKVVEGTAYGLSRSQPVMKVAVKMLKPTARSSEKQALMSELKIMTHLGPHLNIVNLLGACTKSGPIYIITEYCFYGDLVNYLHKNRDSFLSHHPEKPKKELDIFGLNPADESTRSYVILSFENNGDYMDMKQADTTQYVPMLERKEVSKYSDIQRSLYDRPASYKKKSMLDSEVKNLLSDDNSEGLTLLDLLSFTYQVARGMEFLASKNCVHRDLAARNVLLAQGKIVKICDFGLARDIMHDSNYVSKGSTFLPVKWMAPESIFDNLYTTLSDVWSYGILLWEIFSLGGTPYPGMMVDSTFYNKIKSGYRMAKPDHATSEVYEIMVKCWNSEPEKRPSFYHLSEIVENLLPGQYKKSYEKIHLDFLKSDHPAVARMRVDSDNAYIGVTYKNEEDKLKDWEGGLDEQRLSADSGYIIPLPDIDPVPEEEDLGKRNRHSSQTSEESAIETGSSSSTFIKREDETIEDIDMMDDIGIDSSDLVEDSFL
# Platelet-derived growth factor receptor alpha (Homo sapiens), P16234 [T674I], sequence (P16234 whole entry T674I): as the sequence (P16234 whole entry V561D) above, with D561V, T674I counted along it
# Platelet-derived growth factor receptor alpha (Homo sapiens), P16234 [D842V], sequence (P16234 whole entry D842V): as the sequence (P16234 whole entry V561D) above, with D561V, D842V counted along it
# Hepatocyte growth factor receptor (Homo sapiens), sequence (P08581 whole entry): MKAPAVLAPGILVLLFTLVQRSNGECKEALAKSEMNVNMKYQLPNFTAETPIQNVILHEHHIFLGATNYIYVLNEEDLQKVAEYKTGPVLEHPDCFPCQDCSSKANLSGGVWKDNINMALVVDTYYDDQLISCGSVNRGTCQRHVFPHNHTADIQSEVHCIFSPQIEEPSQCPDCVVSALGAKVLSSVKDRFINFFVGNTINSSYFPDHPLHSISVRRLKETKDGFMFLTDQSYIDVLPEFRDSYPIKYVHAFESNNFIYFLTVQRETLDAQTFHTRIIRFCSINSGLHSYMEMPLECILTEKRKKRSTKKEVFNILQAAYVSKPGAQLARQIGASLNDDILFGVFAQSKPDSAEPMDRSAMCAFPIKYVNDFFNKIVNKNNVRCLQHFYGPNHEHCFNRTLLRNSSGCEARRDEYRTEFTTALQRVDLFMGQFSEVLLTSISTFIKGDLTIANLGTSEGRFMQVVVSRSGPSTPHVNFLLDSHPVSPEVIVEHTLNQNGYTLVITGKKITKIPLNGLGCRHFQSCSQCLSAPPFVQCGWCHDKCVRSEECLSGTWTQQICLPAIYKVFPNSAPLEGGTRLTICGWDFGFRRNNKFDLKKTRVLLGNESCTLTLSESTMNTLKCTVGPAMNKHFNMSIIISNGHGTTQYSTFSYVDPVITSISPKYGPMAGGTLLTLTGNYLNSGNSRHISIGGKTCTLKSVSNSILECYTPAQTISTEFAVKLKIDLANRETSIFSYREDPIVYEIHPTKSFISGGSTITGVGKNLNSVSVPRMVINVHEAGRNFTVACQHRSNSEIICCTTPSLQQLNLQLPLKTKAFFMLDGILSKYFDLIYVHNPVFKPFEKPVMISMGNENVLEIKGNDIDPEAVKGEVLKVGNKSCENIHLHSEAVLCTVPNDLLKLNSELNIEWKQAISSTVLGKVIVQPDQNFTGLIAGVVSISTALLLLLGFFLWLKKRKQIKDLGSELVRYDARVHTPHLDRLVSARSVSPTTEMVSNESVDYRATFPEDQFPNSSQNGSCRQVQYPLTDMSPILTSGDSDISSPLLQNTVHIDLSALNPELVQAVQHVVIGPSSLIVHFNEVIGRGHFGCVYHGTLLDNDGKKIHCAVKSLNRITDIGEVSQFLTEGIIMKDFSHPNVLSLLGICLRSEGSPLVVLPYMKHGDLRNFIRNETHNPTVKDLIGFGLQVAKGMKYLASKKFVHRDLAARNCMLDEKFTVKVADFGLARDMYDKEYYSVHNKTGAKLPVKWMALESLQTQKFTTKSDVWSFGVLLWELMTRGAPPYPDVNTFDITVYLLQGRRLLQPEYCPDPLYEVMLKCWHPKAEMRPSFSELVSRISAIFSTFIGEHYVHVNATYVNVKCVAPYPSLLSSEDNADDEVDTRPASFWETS
SMILES,inhibition [1] [%],inhibition [2] [%],inhibition [3] [%],inhibition [4] [%],inhibition [5] [%],inhibition [6] [%],inhibition [7] [%],inhibition [8] [%],inhibition [9] [%],inhibition [10] [%],inhibition [11] [%],inhibition [12] [%],inhibition [13] [%],inhibition [14] [%],inhibition [15] [%],inhibition [16] [%],inhibition [17] [%],inhibition [18] [%],inhibition [19] [%],inhibition [20] [%]
COc1cc(N2CCN(C(C)C)CC2)ccc1Nc1nc(Nc2ccc(F)cc2C(N)=O)c2cc[nH]c2n1,96,2.75,2.96,1.54,1.29,4.46,8.43,7.18,0.66,1.72,13.2,3.76,31.1,1.57,21.6,1.91,5.04,1.82,21.8,5.8
COC(=O)c1sc(-n2cnc3cc(OC)c(OC)cc32)cc1OCc1ccccc1C(F)(F)F,6.79,9.46,19.6,6.71,14.7,1.24,2.08,-0.86,6.35,15.4,48.1,26.1,66.3,18,66.5,9.67,44.6,22.2,70.6,14.9
Fc1cccc(COc2ccc(Nc3ncnc4sc(-c5ccco5)cc34)cc2Cl)c1,4.08,3.59,4.38,2.97,2.48,0.45,3.51,3.09,4.96,4.4,3.44,13.5,19.9,3,2.87,6.38,15.5,6.49,4.1,7.85
N#Cc1c(NC(=O)c2ccc(F)cc2)sc2c1CCCC2,0.33,0.87,2.77,0.6,2.84,-0.51,0.78,1,2.01,1.9,2.55,5.56,7.32,1.23,1,3.5,3.1,0.92,3.17,1.37
COC(=O)Nc1nc2ccc(Oc3ccc(NC(=O)Nc4cccc(Cl)c4)cc3)cc2[nH]1,1.17,5.13,13.5,4.25,11.1,2.64,2.51,9.7,12.3,10.2,33.2,62.2,76.9,2.44,8.07,76.6,85.5,74.6,92.6,12.2
CS(=O)(=O)CCNCc1coc(-c2ccc3ncnc(Nc4ccc(OCc5ccccc5)cc4)c3c2)c1,11.4,3.61,8.56,3.96,6.66,5.03,29.9,9.58,9.58,2.22,4.59,7.28,11.5,3.71,4.82,3.65,6.58,3.61,12.8,3.03
[O-][S+]1CCN(Cc2ccc(-c3ccc4ncnc(Nc5ccc(OCc6cccc(F)c6)c(Cl)c5)c4c3)o2)CC1,7.31,6.15,8.63,5.42,7.66,2.54,31,11.9,10.6,3.52,2.81,7.43,13.2,4.45,6.91,4,6.97,3.95,8.29,4.69
COc1ccc(-c2nn3ncccc3c2-c2ccnc(Nc3ccc4c(c3)OCCO4)n2)cc1,23.5,13.8,60.4,9.96,55.4,-0.06,12.9,-1.3,8.57,-0.81,-1.95,6.34,29.6,0.81,11.7,4.01,15.3,6.6,39.6,4.03
COc1cc(/C=N/Nc2ncnc3[nH]ncc23)ccc1O,12.2,16.8,63.9,12.6,59.6,1.2,9.92,1.87,14.9,5.09,22.6,27.3,72.4,28.4,80.8,3.77,16.5,25,76.3,21.9
Nc1ncc(-c2cccc(S(N)(=O)=O)c2)c2scc(-c3ccc(F)c(Cl)c3)c12,54.6,14,56.7,10.5,50,0.36,10.6,4.62,3.25,2.5,1.44,18.9,72.1,7.66,42.4,4.52,10.5,36.8,78.1,14.8
c1ccc(COc2ccc(Nc3ncnc4ccc(-c5ccco5)cc34)cc2)cc1,1.92,1.51,2.5,1.39,1.94,1.57,12.7,7.46,2.85,0.09,1.01,3.81,6.96,2.63,3.21,2.49,3.6,2.39,2.43,-0.23
O=S(=O)(CCNCc1ccc(-c2ccc3ncnc(Nc4ccc(OCc5cccc(F)c5)c(Cl)c4)c3c2)o1)c1ccccc1,5.42,6.84,7.64,3.9,4.05,3.42,7.37,-0.44,6.95,6.83,5.15,11.9,19,3.35,6.47,7.8,12.8,3.09,8.1,5.51
CC(C)COC(=O)c1ccc2c(c1)/C(=C/Nc1ccc(S(N)(=O)=O)cc1)C(=O)N2,4.2,2.35,24.3,0.51,20.4,2.14,4.37,-4.39,13.3,7.69,51.3,53.2,84.3,60.7,93.1,4.41,38.9,44.7,88.4,66.3
